Source: PubChem BioAssay AID743497 (The Scripps Research Institute Molecular Screening Center, 2014)
Unmarked numbers belong to inactive results. Calls of active or inactive are those of the source.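 The calls were made as follows: active = IC50 of 10 µM or lower; inactive = IC50 above 10 µM.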

Assay: binders of r(CAG) RNA repeats, SAR follow-up, biochemical, fluorescence, dose response, MedChem round 1 (AID 743497)
Settings: r(CAG) RNA 1x1 AA loop, TO-PRO-1 displacement fluorescence

SMILES | IC50
CN(C)CCCNC(=O)/C=C/c1cn(-c2ccccc2)nc1-c1ccccc1 | > 29.9 µM
CNC(=O)Cc1ccc(NC(=O)/C=C/c2cn(-c3ccccc3)nc2-c2ccc(F)cc2)cc1 | > 29.9 µM
O=C(/C=C/c1cn(-c2ccccc2)nc1-c1ccccc1)N1CCN(CC(=O)N2CCCC2)CC1 | > 29.9 µM
CCN1CCN(C(=O)/C=C/c2cn(-c3ccccc3)nc2-c2ccccc2)CC1 | > 29.9 µM
CN(C)C(=O)C1CCN(C(=O)/C=C/c2cn(-c3ccccc3)nc2-c2ccccc2)CC1 | > 29.9 µM
CCOC(=O)N1CCC(NC(=O)/C=C/c2cn(-c3ccccc3)nc2-c2ccccc2)CC1 | > 29.9 µM
O=C(/C=C/c1cn(-c2ccccc2)nc1-c1ccccc1)NCc1ccccc1 | > 29.9 µM
O=C(/C=C\c1cn(-c2ccccc2)nc1-c1ccc(F)cc1)Nc1ccc(C(=O)O)cc1 | 2.15 µM (active)
CC(=O)NS(=O)(=O)c1ccc(NC(=O)/C=C/c2cn(-c3ccccc3)nc2-c2ccccc2)cc1 | 1.62 µM (active)
CN1CCC(N(C)C(=O)/C=C/c2cn(-c3ccccc3)nc2-c2ccccc2)CC1 | > 29.9 µM
O=C(/C=C/c1cn(-c2ccccc2)nc1-c1ccccc1)NCCc1c[nH]c2ccccc12 | > 29.9 µM
O=C(/C=C/c1cn(-c2ccccc2)nc1-c1ccccc1)Nc1cc(S(=O)(=O)N2CCCC2)ccc1Cl | > 29.9 µM
COc1ccc(-c2nn(-c3ccccc3)cc2/C=C/C(=O)Nc2cccc(NC(C)=O)c2)cc1OC | > 29.9 µM
Cc1c(C(=O)Nc2ccc(S(=O)(=O)NCCCN3CCOCC3)cc2)oc2ccc(F)cc12 | > 29.9 µM
CCN(c1ccccc1)S(=O)(=O)c1ccc(NC(=O)c2oc3ccc(F)cc3c2C)cc1 | > 29.9 µM
Cc1c(C(=O)Nc2ccc(S(=O)(=O)Nc3ncccn3)cc2)oc2ccc(F)cc12 | > 29.9 µM
NC(=O)c1cc(NC(=O)/C=C/c2cn(-c3ccccc3)nc2-c2ccc(F)cc2)c(F)cc1F | > 29.9 µM
Cc1c(C(=O)Nc2ccc(S(=O)(=O)N(C)Cc3ccccc3)cc2)oc2ccc(F)cc12 | > 29.9 µM
CS(=O)(=O)Nc1cc(NC(=O)/C=C/c2cn(-c3ccccc3)nc2-c2ccccc2)ccc1F | 6.38 µM (active)
Cc1ccc(-c2nn(-c3ccccc3)cc2/C=C/C(=O)Nc2ccc(S(N)(=O)=O)cc2)cc1 | 29.1 µM
COc1ccc(NC(=O)/C=C/c2cn(-c3ccccc3)nc2-c2ccc(OC)cc2)cc1 | > 29.9 µM
COC(=O)c1ccc(NC(=O)/C=C/c2cn(CCC#N)nc2-c2ccc(F)cc2)cc1 | > 29.9 µM
N#C/C(=C/c1cn(Cc2ccccc2)nc1-c1cccnc1)C(=O)Nc1ccc(C(=O)O)cc1 | 16 µM
COc1ccc(-c2nn(-c3ccccc3)cc2/C=C/C(=O)Nc2ccc(C(=O)O)cc2)cc1 | 1.94 µM (active)
CN1C(=O)/C(=C/c2cn(-c3ccccc3)nc2-c2ccccc2)c2ccccc21 | > 29.9 µM
NS(=O)(=O)c1ccc(NC(=O)/C=C/c2cn(-c3ccccc3)nc2-c2cccc(Cl)c2)cc1 | > 29.9 µM
Cc1ccc(-c2nn(-c3ccccc3)cc2/C=C/C(=O)Nc2cccc(S(N)(=O)=O)c2)cc1 | > 29.9 µM
O=C(/C=C/c1cn(-c2ccccc2)nc1-c1ccccc1)NCCO | > 29.9 µM
CCN(CC)C(=O)/C=C/c1cn(-c2ccccc2)nc1-c1ccccc1 | > 29.9 µM
O=C(/C=C/c1cn(-c2ccccc2)nc1-c1ccc2ccccc2c1)Nc1ccc(C(=O)O)cc1 | 2.18 µM (active)
